Hits are enriched below; roughly 3.7% of the tested compounds scored in any of these assays.
BoNT-A LC inh2: BoNT/A light chain protease inhibitors, primary screen, biochemical, flow cytometry, MLPCN library; AID 588499, 2011; inhibition, % at 10 µM; multiplex microsphere protease substrate cleavage; 360,000 compounds, 0.17% hits; Botulinum neurotoxin type A light chain protease (Clostridium botulinum A str. ATCC 3502); in the data active = inhibition above about 30%; inconclusive = no clear call, values can overlap the other calls; note: plate controls were buffer without enzyme for full effect and enzyme alone for no effect
BoNT F protease: BoNT/F light chain protease inhibitors, primary screen, biochemical, flow cytometry, MLPCN library; AID 588497, 2011; Botulinum neurotoxin type F light chain protease (Clostridium botulinum); inhibition, % at 10 µM; Multiplex microsphere protease cleavage assay; 360,000 compounds, 0.22% hits; in the data active = inhibition above about 35%, passing the limit was not always enough; inconclusive = no clear call, values can overlap the other calls; note: plate controls were buffer without enzyme for full effect and enzyme alone for no effect
MazF activator: activators of E. coli MazEF toxin-antitoxin RNase, primary screen, biochemical, fluorescence, uHTS; FAM/BHQ RNA-DNA oligo cleavage fluorescence, 5 h; activation, % at 20 µM; 350,000 compounds, 0.32% hits; AID 504720, 2011; in the data active = activation above about 50%
Target sequence (P0AE70 whole entry, looked up): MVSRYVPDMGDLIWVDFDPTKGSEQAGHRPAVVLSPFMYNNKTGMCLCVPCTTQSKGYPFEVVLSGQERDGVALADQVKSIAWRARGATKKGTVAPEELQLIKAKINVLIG
Anthrax LF inh2: Bacillus anthracis LF protease inhibitors, primary screen, biochemical, multiplex microsphere, MLPCN library | Lethal factor (Bacillus anthracis), P15917 | multiplex microsphere protease cleavage assay | inhibition, % at 10 µM | 360,000 compounds, 0.12% hits | AID 588501, 2011; in the data active = inhibition above about 30%; inconclusive = no clear call, values can overlap the other calls; note: plate controls were buffer without enzyme for full effect and enzyme alone for no effect
Autofluor counter: flagged as autofluorescent in microsphere protease counterscreen; compound autofluorescence counterscreen, microsphere flow cytometry; active compounds read high; fluorescence intensity (concentration not given with the values); 360,000 compounds, 3.1% hits; AID 624483; in the data active = fluorescence intensity above about 16000; inconclusive = no clear call, values can overlap the other calls
BoNT-A LC CP1: BoNT/A light chain protease inhibitors, confirmation, biochemical, flow cytometry, cherry pick 1. shares compounds with BoNT F protease. 720 compounds, 3% hits. inhibition, % at 10 µM. multiplex microsphere protease assay; in the data active = inhibition above about 32%
BoNTF LC inh 1: BoNT/F light chain protease inhibitors, confirmation, biochemical, flow cytometry, cherry pick 1; multiplex microsphere protease cleavage assay; shares compounds with BoNT F protease; inhibition, % at 10 µM; AID 602140, 2011; 720 tested, under 10 active
Anthrax LF CP1: Bacillus anthracis LF protease inhibitors, confirmation, biochemical, multiplex microsphere, cherry pick 1; shares compounds with BoNT F protease; inhibition, % at 10 µM; 720 tested, under 10 active; multiplex microsphere protease cleavage assay; AID 602142, 2011
* = called active by the depositor. Unless noted, the rule behind the calls is not given here.

`Cc1cccc(NC(=O)CCc2c(C)nc3ncnn3c2C)n1` gave BoNT-A LC inh2 0.5, BoNT F protease 23.1, MazF activator 0.5, Anthrax LF inh2 -7.7 and Autofluor counter 4262.
For CC(=O)NCCCc1nc2ccccc2n1Cc1ccccc1F the results were BoNT-A LC inh2 -0.4, BoNT F protease 4.4, MazF activator 4.5, Anthrax LF inh2 -4.0 and Autofluor counter 4306.
C[C@@H]1CN([C@@H](C)CO)C(=O)CCCn2nncc2CO[C@H]1CN(C)S(C)(=O)=O was read as BoNT-A LC inh2 0.0, BoNT F protease -3.2, MazF activator -6.1, Anthrax LF inh2 8.2 and Autofluor counter 3765.
COc1cc(OC)cc(C(=O)NCCn2ccc3ccccc32)c1 was read as BoNT-A LC inh2 5.4, BoNT F protease 3.6, MazF activator 1.3, Anthrax LF inh2 3.5, Autofluor counter 6827, BoNT-A LC CP1 -0.1, BoNTF LC inh 1 -5.3 and Anthrax LF CP1 4.1.
CCOc1ccc(CC2c3cc(OCC)c(OCC)cc3CCN2C(=O)CN2CCN(C)CC2)cc1OCC (centres undefined) was read as BoNT-A LC inh2 -3.8, BoNT F protease 34.7*, MazF activator 4.5, Anthrax LF inh2 -3.1, Autofluor counter 3816, BoNT-A LC CP1 -1.5, BoNTF LC inh 1 -2.0 and Anthrax LF CP1 -2.3.
Screening Cc1ccc2c(c1)-c1cc(C)ccc1C2=O returned BoNT-A LC inh2 0.7, BoNT F protease 3.6, MazF activator 3.5, Anthrax LF inh2 -1.8 and Autofluor counter 3696.
`CCOc1ccc(-c2nc(CSc3nncs3)cs2)cc1OC` gave BoNT-A LC inh2 25.4, BoNT F protease 40.6*, MazF activator 6.2, Anthrax LF inh2 -28.1, Autofluor counter inconclusive, BoNT-A LC CP1 -0.9, BoNTF LC inh 1 -6.2 and Anthrax LF CP1 -7.5.
For COc1ccc2c(c1)CCCN2S(=O)(=O)c1ccc(Cl)cc1 the results were BoNT-A LC inh2 1.0, BoNT F protease -8.4, MazF activator 1.3, Anthrax LF inh2 37.3*, Autofluor counter 3742, BoNT-A LC CP1 -0.1, BoNTF LC inh 1 -11.1 and Anthrax LF CP1 -2.7.
Screening Cc1cc(C)cc(NC(=O)CN2CCN(c3ccccn3)CC2)c1 returned BoNT-A LC inh2 0.3, BoNT F protease -0.9, MazF activator -1.5, Anthrax LF inh2 0.1 and Autofluor counter 2709.
Cc1cccc(C(C)C)c1NC(=O)C1CN(S(=O)(=O)c2ccccc2)CCN1S(=O)(=O)c1ccccc1 (centres undefined) was read as BoNT-A LC inh2 38.4*, BoNT F protease 14.0, MazF activator -3.2, Anthrax LF inh2 37.3*, Autofluor counter 6056, BoNT-A LC CP1 1.7, BoNTF LC inh 1 -3.8 and Anthrax LF CP1 -0.3.
CCc1ccc(-c2cc(C(F)(F)F)n3nc(C(=O)Nc4c(C)nn(Cc5ccccc5C)c4C)cc3n2)s1 was read as BoNT-A LC inh2 29.2, BoNT F protease 18.9, MazF activator -10.8, Anthrax LF inh2 30.5*, Autofluor counter 19939*, BoNT-A LC CP1 3.2, BoNTF LC inh 1 -4.3 and Anthrax LF CP1 3.5.
c1csc(-c2nc3nc4ccccc4nc3n2Cc2ccc3c(c2)OCO3)c1 was read as BoNT-A LC inh2 50.9*, BoNT F protease 25.2, MazF activator 3.7, Anthrax LF inh2 34.4*, Autofluor counter 2888, BoNT-A LC CP1 8.4, BoNTF LC inh 1 -8.5 and Anthrax LF CP1 4.0.
For O=S(=O)(c1ccc(Cl)cc1)N1CCCc2ccccc21 the results were BoNT-A LC inh2 -0.5, BoNT F protease -13.4, MazF activator 1.6, Anthrax LF inh2 -4.6 and Autofluor counter 3196.
`O=C(O)C1C2C=CC(C2)C1C(=O)N1CCc2ccccc21` (centres undefined) gave BoNT-A LC inh2 3.6, BoNT F protease 38.6*, MazF activator 0.2, Anthrax LF inh2 5.7, Autofluor counter 3667, BoNT-A LC CP1 -2.4, BoNTF LC inh 1 -7.7 and Anthrax LF CP1 -1.1.

Source: PubChem
